U2OS ROS induce – ROS inducers in U2OS cancer cells, primary screen, cell-based, H2DCF-DA fluorescence. hit rate 2% among 46,000. ROS induction (% of piperlongumine), % at 10 µM. U2OS ROS induction. AID 624156, 2012; in the data active = ROS induction above about 79%, passing the limit was not always enough;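 also: 0% = DMSO vehicle median and 100% = reference compound median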
PD-1 reversal – activators reversing PD-1 mediated T-cell inhibition, primary screen, luminescence, primary human CD4 T cells, PD-L1 beads | 29,000 tested, under 10 active | AID 2316, 2010 | CellTiter-Glo 96 h | activation, % (no concentration beside the values); call rule not given here;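 also: 0% = median vehicle wells and 100% = positive control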
YB-1 expression – inhibitors of YB-1 gene expression, primary screen, cell-based, fluorescence | U2OS, qRT-PCR YB-1 vs CDIP delta delta Cp, 16 h; hits give high values; zero = DMSO, each unit about twofold | delta delta Cp (YB-1 minus CDIP) (no concentration beside the values) | hit rate 0.37% among 30,000;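 active = delta delta Cp rounded down to an integer at or above 3, about 3 SD of DMSO wells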;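 also: higher means less YB-1 transcript or more CDIP transcript relative to DMSO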
Active calls of the source: *; ? = inconclusive; . = not tested or not shown. This is a sample that favours compounds with a hit; in the whole collection about 2.1% have one here.

SMILES	U2OS ROS induce	PD-1 reversal	YB-1 expression
O=C(Nc1ccc(C(F)(F)F)cc1)c1cnc(N2CCN(c3ccccn3)CC2)c2ccccc12	96*	.	.
COC(=O)NCC12CC3CC(CC(C3)C1)C2	18	-1	0.38
C[C@H](CO)N1C[C@H](C)[C@@H](CN(C)C(=O)Nc2ccc(N3CCCCC3)cc2)OCc2cnnn2CCCC1=O	1	.	0.2
COC(=O)c1ccccc1NC(=O)COc1ccc([N+](=O)[O-])c(C)c1	138*	2	.
O=C(Nc1ccc(F)cc1)N1CCC2(CC1)C(=O)NCN2c1ccccc1	-12	.	.
CCSC1=C(C#N)C(=O)NC(C(C)C)S1 (stereo not drawn)	8	0	-0.72
CCn1c(SCC(=O)Nc2cccc(OC)c2)nnc1-c1cccc(C)c1	7	0	.
COc1ccc(CN(C)C[C@H]2Oc3c(NC(=O)Nc4ccccc4)cccc3C(=O)N([C@@H](C)CO)C[C@H]2C)cc1	4	.	-0.071
Oc1ccccc1-c1cc(-c2ccccc2O)nc(-c2ccccc2)n1	2	.	.
COc1ccc(C(=O)COc2ccc(NC(=O)c3ccccc3[N+](=O)[O-])cc2)cc1	9	2	.
Cc1noc(C)c1S(=O)(=O)Nc1cccc2c1O[C@H](CN(C)Cc1ccc(-c3ccccc3)cc1)[C@H](C)CN([C@@H](C)CO)C2=O	122*	-1	0.14
COc1cccc(CN(C)C[C@@H]2OCc3cnnn3CCCC(=O)N([C@@H](C)CO)C[C@H]2C)c1	?	.	-0.64
Cc1cc(C(=O)Nc2cccc3c2O[C@H](CN(C)Cc2ccc(-c4ccccc4)cc2)[C@H](C)CN([C@H](C)CO)C3=O)n(C)n1	16	.	-0.13
C[C@H](CO)N1C[C@H](C)[C@H](CN(C)S(=O)(=O)c2ccc(Cl)cc2)Oc2ccc(NC(=O)c3ccncc3)cc2CC1=O	102*	1	0.2
CCN(C(=O)CN1C(=O)N(c2ccc(C)c(Cl)c2)S(=O)(=O)c2ccccc21)c1ccccc1	25	.	.
Cc1ccc(-n2ncc3c2ncn2nc(Cc4ccccc4)nc32)cc1	7	.	.
Cc1cc(C)c(N(CC(O)Cn2c3ccccc3c3ccccc32)S(C)(=O)=O)c(C)c1 (stereo not drawn)	-5	.	.
C=C1C(=O)O[C@H]2[C@H]1[C@@H](OC(=O)/C(C)=C\C)C(OC(C)=O)/C(C(=O)OC)=C\CC[C@@]1(C)O[C@H]21 (stereo partly drawn)	98*	-13	2.2
CCOc1ccc(NC(=O)N(CCC(C)C)C(C)c2cccs2)cc1 (stereo not drawn)	-3	.	.
C[C@H]1CN([C@@H](C)CO)C(=O)Cc2cc(N(C)C)ccc2O[C@@H]1CN(C)Cc1ccc(C(=O)O)cc1	113*	2	3.4e-05
CSC1=N/C(=C\c2ccc(Cl)cc2)C(=O)N1CCc1c[nH]c2ccccc12	73	-1	-0.094
C[C@H]1CN([C@@H](C)CO)C(=O)Cc2cc(NS(=O)(=O)c3cn(C)cn3)ccc2O[C@H]1CN(C)C(=O)Nc1cccc2ccccc12	121*	2	-0.54
O=C(CSc1nc2ccccc2c(=O)[nH]1)Nc1ccc2c(c1)OCCO2	7	-1	.
C[C@@H]1CN([C@H](C)CO)C(=O)c2cccc(NC(=O)CCCCCC(=O)Nc3ccccc3N)c2O[C@@H]1CN(C)Cc1ccccc1	2	1	-0.7
C[C@H]1CN([C@@H](C)CO)C(=O)c2cc(NC(=O)Nc3ccc(C(F)(F)F)cc3)ccc2O[C@@H]1CN(C)C(=O)Nc1ccc2c(c1)OCO2	31	-2	0.11
SMILES	U2OS ROS induce	PD-1 reversal	YB-1 expression
C[C@@H]1CN([C@@H](C)CO)C(=O)c2cccc(NC(=O)Nc3ccc4c(c3)OCO4)c2O[C@H]1CN(C)Cc1ccc(C(F)(F)F)cc1	88*	-6	0.18
C=CCN1C(=O)[C@]2(O[C@H](CCO)[C@@H]([Si](C)(C)c3ccc(OC)cc3)[C@@H]2C)c2cc(N3CCC3=O)ccc21	21	.	-0.096
O=C(Nc1cccc(F)c1)C1CCN(c2ncnc3c2sc2cccc(F)c23)CC1	111*	.	.
COC(=O)c1ccccc1NC(=O)CSc1nc(-c2ccc(F)cc2)cs1	2	-2	.
COc1ccc(-n2c(SCCCN3C(=O)c4cccc5cccc(c45)C3=O)nnc2-c2ccncc2)cc1	88*	-2	.
CC(C)[C@@H]1C=C(C(=O)O)O[C@H](OCc2ccc(CO)cc2)C1	6	.	0.071
COc1ccc(-c2oc3ncn(CC(C)C)c(=N)c3c2-c2ccc(OC)cc2)cc1	94*	.	.
C=C1C(=O)O[C@@H]2/C=C(/CO)CC/C=C(/C)C[C@H](OC(=O)C(C)CO)[C@@H]12 (stereo partly drawn)	154*	-2	-0.18
C[C@@H]1CN([C@@H](C)CO)C(=O)c2cccc(NS(=O)(=O)c3cn(C)cn3)c2O[C@H]1CN(C)Cc1ccc2c(c1)OCO2	86*	1	-0.13
COC(=O)c1ccccc1NC(=O)COc1ccc(C)c(C)c1	0	-1	.
CCC(Sc1nnc(C)n2c1cc1oc(C)cc12)C(=O)Nc1cccc(OC)c1 (stereo not drawn)	96*	.	.
Cc1ccc(S(=O)(=O)N(C)C[C@@H]2Oc3ccc(NC(=O)Nc4ccccc4)cc3CC(=O)N([C@H](C)CO)C[C@@H]2C)cc1	5	.	-0.059
CCc1cc(=O)oc2cc(C)cc(OCC(=O)C(C)(C)C)c12	73	.	.
CCOc1ccc2c(c1)sc(=NC(=O)CCOc1ccccc1)n2C	2	.	.
O=C(CN1C(=O)C(c2ccccc2)=NC12CCCC2)Nc1ccccc1	9	.	.
Cc1ccc(Cn2c(=N)n(CC(=O)O)c3ccccc32)cc1	-7	.	.
Cc1cc(C)c2c(n1)sc1c(=O)n(Cc3ccccc3Cl)nnc12	81*	.	.
CC1=CC2OC3[C@H](O)C[C@](C)([C@@]2(CO)CC1=O)[C@]31CO1 (stereo partly drawn)	-9	-2	-0.49
COC(=O)C1Sc2[nH]c(=O)sc2C(c2ccc(OC)cc2)C1C(=O)OC (stereo not drawn)	13	.	.
CC(C)CCNC(=O)c1cnn2c(C(F)(F)F)cc(-c3ccco3)nc12	119*	.	.
Cc1ccc(S(=O)(=O)N(C)C[C@@H]2Oc3ccc(NC(=O)Nc4ccc(C(F)(F)F)cc4)cc3CC(=O)N([C@@H](C)CO)C[C@@H]2C)cc1	98*	-7	0.041
Cc1cc(NC(=O)CSc2nc3nccnc3c(=O)n2Cc2ccccc2)n[nH]1	11	.	.
C=C(C)C(=O)O[C@H]1[C@H]2C(=C)C(=O)O[C@@H]2C[C@@H](C)[C@@H]2O[C@@H]2C(=O)[C@](C)(O)[C@@H]1OC(=O)C(=C)C	29	-10	-0.54
O=C(Nc1nc2ccc(Cl)cc2s1)C1CN(C(c2ccccc2)c2ccccc2)C1	10	.	.
C[C@@H]1CN([C@@H](C)CO)C(=O)c2cccc(NC(=O)Nc3ccc4c(c3)OCO4)c2O[C@@H]1CN(C)Cc1ccc(C(=O)Nc2ccccc2N)cc1	9	-2	-0.34
C[C@H]1CN([C@@H](C)CO)C(=O)c2cccc(NC(=O)C3CCCCC3)c2O[C@H]1CN(C)Cc1ccc(Oc2ccccc2)cc1	34	0	0.3
C[C@@H]1CN([C@H](C)CO)C(=O)c2cccc(NC(=O)Nc3ccc(C(F)(F)F)cc3)c2O[C@@H]1CN(C)C(=O)Nc1ccc2c(c1)OCO2	94*	-3	0.35

High-throughput results (PubChem)
